The panel holds about 83,000 compounds, 20% with a hit somewhere; the sample as a whole holds those more often.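 Testing used 96-well plates and a 48-hour single-concentration exposure. Example: -40 means 40% of the starting cells died.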 Activity calls are given as the source filed them. How the source made its calls: active means growth percent below 10; inactive means the rest.
System: MDA-MB-468 breast
Assay: NCI-60 one-dose screen, 48 h (100 = growth as untreated, 0 = no growth, -100 = all killed)
Conditions: 10 µM unless noted

Structure (SMILES)	growth
COc1cc(-c2ccc3cc(OC)c(OC)c(OC)c3c2)cc(OC)c1OC	31.6% (inactive)
ClCc1cccc(CSc2ncnc3c2ncn3Cc2cccc(CCl)c2)c1	-89.3% (active)
COc1cc(Cl)cc(-c2nn(-c3cccc(NC(=O)c4cc(C(F)(F)F)cc(C(F)(F)F)c4)c3)cc2-c2ccncc2)c1	46.5% (inactive)
N#Cc1c(Oc2ccc([N+](=O)[O-])cc2)nc2sc3cc(Cl)ccc3n2c1=N	-39.8% (active)
Cc1nn(-c2cccc(Cl)c2)c(C)c1N=Nc1ccc(Br)cc1	97.6% (inactive)
COc1ccc(-c2cc(C(=O)N=Nc3c(O)[nH]c4ccc(Br)cc34)no2)cc1	103% (inactive)
C=C1C(=O)O[C@H]2[C@H]1CC/C(COC(=O)/C=C\C(=O)NCc1ccc(Cn3c(=O)sn(CCCCC)c3=O)cc1)=C\CC[C@@]1(C)O[C@@H]21	47% (inactive)
O=C(Nc1ncc(Cc2ccccc2)s1)c1cc(-c2ccccc2)nc2ccccc12	103% (inactive)
Nc1nc(N)c2c(n1)NC(c1cccc(Nc3ccnc4cc(C(F)(F)F)ccc34)c1)CC(c1ccc(F)cc1)=N2 (configuration not stated)	18% (inactive)
CC(C)(Cl)CCC1=C(Cl)C(=O)c2ccccc2C1=O	-43.5% (active)
Cc1ccccc1CNC(=O)C1CN(c2ccc(Cl)cc2)N(c2ccc(Cl)cc2)C1=O (configuration not stated)	83.2% (inactive)
COc1cccc(Cn2c(-c3nonc3NC(C)=O)nc3ccccc32)c1	-7.42% (active)
CCN1CCN(c2nc(NCCNc3ccnc4cc(Cl)ccc34)c3ccccc3n2)CC1	-28.8% (active)
COc1cc(/C=C\C(=O)O)ccc1OCc1ccccc1	92.5% (inactive)
Nc1nc(CSc2n[nH]c(N)n2)nc(Nc2ccccc2)n1	108% (inactive)
CCN(CC)c1ccc(C(=C2C=CC(=[N+](CC)Cc3cccc(S(=O)(=O)O)c3)C=C2)c2ccc(N(CC)Cc3cccc(S(=O)(=O)O)c3)cc2)cc1	12.1% (inactive)

Structure (SMILES)	growth
Nc1ccccc1-c1cc2c(c3c1[nH]c1ccccc13)CCCCC2	98.2% (inactive)
COc1cccc(N2CCN(CC(=O)N3CCN(c4nnc(-c5ccc(Cl)cc5)c(-c5ccc(Cl)cc5)n4)CC3)CC2)c1	76.5% (inactive)
S=C(Nc1ccc(C2=NCCN2)cc1)Nc1ccc(C2=NCCN2)cc1	67.6% (inactive)
Cn1cc(-c2nnc(-c3ccccc3)s2)c2cc(Br)cnc21	59.4% (inactive)
COc1ccc(S(=O)(=O)c2ccc(F)cc2)cc1	105% (inactive)
O=C(Nc1nc2cc(C(=O)N3CCN(C(c4ccccc4)c4ccccc4)CC3)ccc2o1)c1ccc(NC2CCCCC2)c([N+](=O)[O-])c1	75.2% (inactive)
O=C(CN1C(=O)S/C(=C\C(Cl)=C\c2ccccc2)C1=O)NCCCn1ccnc1	-28.2% (active)
Oc1c(Cl)cc(Cl)c(Cl)c1CNCCNCc1c(O)c(Cl)cc(Cl)c1Cl	2.91% (active)
CC(=O)Nc1ccc(-c2cc3c(NCc4ccc(F)cc4)ncnc3s2)cc1	69.7% (inactive)
Cc1cccc2nc3c(n12)C(=O)C(=O)c1ccccc1-3	79.9% (inactive)
CCN(CC)c1ccc(Nc2ccc(CC(=O)c3ccccc3)cc2)cc1	85.2% (inactive)
O=C1CCC(=O)N1C1CCCCC1	97% (inactive)
CCCCCCCCCCOC(c1ccccc1)c1ccccc1	92.1% (inactive)
Clc1ccc(/C=C2\CCCC3=C2N=C2SC=NN2C3c2ccc(Cl)cc2)cc1 (configuration not stated)	90.4% (inactive)
Cc1cccc(/C=N/n2c(-c3ccc(Cl)cc3)nc3c(Br)cc(Br)cc3c2=O)c1	46.7% (inactive)
COc1cc2c3c(n([C@@H]4CCOC4)c(=O)c2cc1OC)-c1cc2c(cc1C3=O)OCO2	11.2% (inactive)

— PubChem BioAssay (NCI)
